Sampled rows, rich in hits. Any-hit rate of the full collection: about 6.5%.
HT1080-NT tox – kills 2HG-producing HT-1080-NT fibrosarcoma cells | HT-1080-NT fibrosarcoma viability, CellTiter-Glo ATP luminescence, 48 h | Potency, µM (highest dose often 46.1 µM), most hits filed as cytotoxic | 360,000 compounds, 1.6% hits | AID 686970;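 further: NT is the 2HG producing partner of a matched IDH1 knockdown line; nearly all actives have a fitted effect of over 55% in size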
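Compounds were tested in concentration-response format on HT-1080-NT cells for 48 hours at 37 degrees C. Cell viability came from CellTiter-Glo luminescence; curves were classified by r2, response magnitude and activity.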
Giardia killer – Giardia lamblia killing; 340,000 compounds, 0.15% hits; activity change, % at 7.66 µM, hits read low; Giardia lamblia trophozoite viability; in the data active means activity change below about -80%; inconclusive means between about -30% and that limit;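 further: parasites exposed to compound for two days anaerobically before the ATP read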
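Trophozoites 100 cells/well + cpd; 48 hrs, 37 deg C, anaerobic. ATPLite 1-Step added, 15-30 min RT, luminescence read (ATP-based viability).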
HT1080 IDH1KD tx – toxicity to HT-1080 IDH1 knockdown cells (counter line). HT-1080 IDH1 knockdown viability, ATP luminescence, 48 h. Potency, µM (highest dose often 46.1 µM), actives largely listed as cytotoxic. 360,000 compounds, 2% hits. AID 686971
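CellTiter-Glo luminescence after 48 h compound exposure at 37 degrees C of IDH1-knockdown HT-1080 cells in 5% FBS RPMI. %Activity scaled between DMSO wells and cell-free media wells, with curves fitted and assigned curve classes.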
TGFb inhibitor – TGF-b pathway inhibition. HepG2 CAGA-GFP TGF-b/SMAD3 reporter, GFP fluorescence, 18 h; TGF-beta stimulated, 500 pg/mL final. Potency, µM (doses to about 46.1 µM), usual class: inhibitors. 410,000 compounds, 1.2% hits. AID 588855; further: nearly all actives have a fitted effect of over 65% in size
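GFP signal (ex488/em500-530) from TGF-beta-stimulated HEPG2 CAGA-GFP cells, 500 pg/mL final, 18 h at 37 degrees C in DMEM plus 1% FBS, normalized to unstimulated and DMSO-stimulated controls.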
HepG2 tox – HepG2 cytotoxicity, counter-screen for TGF-b inhibitors | HepG2 CAGA-GFP viability, ATP luminescence, 18 h | Potency, µM (series often up to 46.1 µM), hits mostly cytotoxic | 410,000 compounds, 0.76% hits | AID 588856
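HepG2 CAGA-GFP cells (1000/well, DMEM with 1% FBS) received compound, then TGF-beta at 500 pg/mL final, and were incubated 18 hours at 37 degrees C. Viability was read by CellTiter-Glo luminescence. Media-only wells were set as complete cell-killing and DMSO as no toxicity.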
IL-1B inflam inh – inhibitors of inflammasome signaling (IL-1 beta secretion). THP-1 LPS/ATP IL-1B secretion, AlphaLISA, 16 h; stronger effect = lower value. activity change, % at 57.5 µM. 360,000 compounds, 4.7% hits. AID 743279; in the data active means activity change below about -50%; inconclusive means mostly about -30% to -49%
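THP-1 cells pretreated 1 hr with compounds (up to 57.5 uM final), then stimulated with LPS (250 ng/mL final) plus ATP (1.25 mM final); secreted IL-1B measured by AlphaLISA after 16 hr, decreased signal indicating inhibition.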
Large screens that a line does not name were inactive. Unless noted, the call rests on the fitted dose curve; in most records, active means well fitted curve in the direction sought with a large enough effect; inconclusive means small, poorly fitted or top-dose-only effect, or another doubt; inactive means no such curve, though single readings can be large; an effect the other way counts as inactive or inconclusive.

COc1ccc(/C=C/c2nc3ccccc3n2C)cc1	HT1080-NT tox 5.2µM, Giardia killer inconclusive, HT1080 IDH1KD tx 4.6µM, IL-1B inflam inh -73
CCCC1=C(C(=O)OCC)C(c2sccc2C)n2ncnc2N1 (stereo unspecified)	TGFb inhibitor inconclusive
COc1ccc(/C=C/C(=O)NCC(=O)N/N=C(\C)Cc2ccccc2)cc1	none
Cc1cc(C(=O)N/N=C/c2cc(Br)cc([N+](=O)[O-])c2O)c2ccccc2n1	HT1080-NT tox inconclusive, HT1080 IDH1KD tx inconclusive
Cc1ccc(-c2cc(C(=O)NC(C)c3ccccc3)c3ccccc3n2)cc1C (stereo unspecified)	none (no result: HT1080-NT tox, Giardia killer, HT1080 IDH1KD tx, IL-1B inflam inh)
CCOc1ccccc1/C=C(\C#N)C(=O)NC1CC1	none
CN(C)c1ccc(/C=C2\CCCCC2=O)cc1	none
O=C(COc1ccc(Br)cc1)Nc1nnc(-c2cccnc2)s1	none
O=C(COCc1cc(-c2ccc3c(c2)OCO3)on1)Nc1cccc(O)c1	none (no result: HT1080-NT tox, Giardia killer, HT1080 IDH1KD tx, IL-1B inflam inh)
Cc1onc(-c2ccccc2)c1C(=O)NNC(=S)NC(=O)c1ccc(Cl)cc1Cl	HT1080 IDH1KD tx inconclusive, TGFb inhibitor inconclusive, HepG2 tox 13µM
C=C(C)COc1ccc(-c2n[nH]c(C)c2-c2ccc(OC)c(OC)c2)c(O)c1	HT1080-NT tox 4.11µM, HT1080 IDH1KD tx 1.46µM, TGFb inhibitor inconclusive
CCc1ccc(CNC(=O)Cn2nc(-c3ccccc3)ccc2=O)cc1	IL-1B inflam inh -87
Cc1ccc(C(C)C)c(OCCNCCc2ccccc2)c1	TGFb inhibitor inconclusive, IL-1B inflam inh -91
COc1cccc(OCc2nc3ccccc3n2Cc2ccccc2)c1	TGFb inhibitor inconclusive (no result: HT1080-NT tox, Giardia killer, HT1080 IDH1KD tx, IL-1B inflam inh)
CCN(CC)CCCN(C(=O)c1ccco1)c1nc(-c2ccc(Cl)cc2)cs1	HT1080-NT tox 23µM, HT1080 IDH1KD tx 15µM, TGFb inhibitor inconclusive, IL-1B inflam inh -67
O=C(Nc1cccnc1)c1ccc(COc2cc(Cl)ccc2Cl)o1	HT1080-NT tox inconclusive, HT1080 IDH1KD tx 23µM, TGFb inhibitor inconclusive
CCOP(=O)(OCC)C(NC(=O)Nc1ccccc1)C(N)=O (stereo unspecified)	none
Cn1cc(CNC(=O)C2CCCCC2)cn1	none
O=C(NCCc1nc2ccccc2[nH]1)/C(=C/c1ccc2c(c1)OCO2)NC(=O)c1ccccc1Cl	TGFb inhibitor inconclusive, IL-1B inflam inh -84
Cc1scc(C(=O)N/N=C/c2ccc(OC(C)C)cc2)c1C	IL-1B inflam inh -70
COc1ccccc1NC(=O)CC1C(=O)NCCN1C(=O)Nc1ccc(Cl)c(Cl)c1 (stereo unspecified)	HT1080-NT tox 16µM, HT1080 IDH1KD tx inconclusive, TGFb inhibitor inconclusive (no result: IL-1B inflam inh)
COc1cc(C(=O)Nc2nnc(CC(C)(C)C)s2)c([N+](=O)[O-])cc1OC	none
CCOC(=O)Cn1nnnc1C(CC)N(Cc1ccccc1)Cc1cc2cc(C)ccc2[nH]c1=O (stereo unspecified)	none
CC(NCCN(C)C)C1CCC2C3CCc4cc(O)ccc4C3CCC12C (stereo unspecified)	HT1080-NT tox inconclusive, Giardia killer inconclusive, HT1080 IDH1KD tx inconclusive, TGFb inhibitor inconclusive, IL-1B inflam inh -102
CC(=O)n1cc([C@H]2C=C(C(=O)NCc3ccccc3)O[C@@H](OCc3ccc(CO)cc3)C2)c2ccccc21	TGFb inhibitor inconclusive, IL-1B inflam inh -53
Cc1cc2c(NCc3ccccc3)ncnc2s1	HT1080 IDH1KD tx inconclusive, IL-1B inflam inh inconclusive

Source: PubChem
